Values without a mark were called inactive. Inconclusive results are not listed. The source made the active and inactive calls. Unless noted, the call rests on the fitted dose curve.

The values below come from PubChem BioAssay (Tox21).

Assay [1] can be described thus: Nuclear factor erythroid 2-related factor 2/antioxidant responsive element (Nrf2/ARE) small molecule agonists: qHTS cell viability counter screen in human keratinocytes (AID 1919968; active means well fitted curve in the direction sought with a large enough effect in the repeat runs; an effect the other way counts as inactive or inconclusive; further: nearly all actives have a fitted effect of over 55% in size; further: potency means the concentration at half of the fitted maximal effect). In short, it runs like this: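 CellTiter-Fluor fluorescence, read 1 h after reagent, gave viability in the same wells as the ARE-luciferase assay. KeratinoSens cells (1,500/well) had 23 h compound exposure at 37 C/5% CO2 following 5 h plating.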
A general note: Quantitative high-throughput screening tests each substance at several concentrations.

A short description of assay [2]: Nuclear factor erythroid 2-related factor 2/antioxidant responsive element (Nrf2/ARE) small molecule agonists: luciferase reporter gene qHTS assay in human keratinocytes (AID 1919969; further: nearly all actives have a fitted effect of over 35% in size; further: potency means the concentration at half of the fitted maximal effect). (Reporter assays use an easily measured gene product as a stand-in for the process of interest.)
Assay [3] concerns the target Gonadotropin-releasing hormone receptor (Homo sapiens) (UniProt P30968). Kind of assay: Human gonadotropin-releasing hormone receptor (GnRHR) small molecule agonists, calcium flux assay in GnRHR-HEK293 cells (AID 1920063). Further: nearly all actives have a fitted effect of over 35% in size. In short, it runs like this:
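Agonist mode: compounds at 15 concentrations, in triplicate, went onto calcium dye-loaded GnRHR-HEK293 cells. Intracellular calcium was then followed as 480/540 nm fluorescence at 1 s intervals over 3 min.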
Background: A change in cytosolic calcium serves as a functional read-out for many receptors and channels.

The target of assay [4] is KiSS-1 receptor (Homo sapiens) (UniProt Q969F8). Kind of assay: Human kisspeptin (KISS1R) small molecule agonists, calcium flux assay in KISS1R-HEK293 cells (AID 1920064; active means well fitted curve in the direction sought with a large enough effect in the repeat runs; an effect the other way counts as inactive or inconclusive). The gist of the method: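 Agonist mode: intracellular calcium rise tracked at 1 s intervals over 3 min (480/540 nm) immediately after compound addition to dye-loaded KISS1R-HEK293 stable cells. Each compound tested at 15 concentrations in triplicate.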
Sequence of KiSS-1 receptor (Homo sapiens) (Q969F8 whole entry, looked up): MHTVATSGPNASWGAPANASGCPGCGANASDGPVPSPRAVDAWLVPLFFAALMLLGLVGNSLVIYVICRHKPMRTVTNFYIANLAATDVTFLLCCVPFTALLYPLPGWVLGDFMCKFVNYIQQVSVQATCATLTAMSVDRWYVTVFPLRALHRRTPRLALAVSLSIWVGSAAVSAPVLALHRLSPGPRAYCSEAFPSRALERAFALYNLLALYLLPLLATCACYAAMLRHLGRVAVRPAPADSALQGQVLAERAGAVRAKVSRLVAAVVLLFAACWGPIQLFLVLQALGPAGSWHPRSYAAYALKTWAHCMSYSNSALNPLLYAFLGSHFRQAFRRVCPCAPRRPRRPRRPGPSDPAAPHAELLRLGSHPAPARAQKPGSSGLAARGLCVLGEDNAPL

Assay [5] can be described thus: G protein-coupled receptor (GPCR) small molecule agonists, calcium flux assay: HEK293 wild type cell line counter screen (AID 1920065). In short, it runs like this: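 Calcium flux counter screen: compound added in agonist mode at 15 concentrations in triplicate to dye-loaded parental HEK293 cells. Fluorescence (480/540) read kinetically for 3 min; ATP served as positive control.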

A short description of assay [6]: p53 small molecule agonists, cell-based qHTS assay with human liver microsomes: qHTS cell viability counter screen (AID 1963579). Further: nearly all actives have a fitted effect of over 45% in size. The gist of the method: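 Tox21 library compounds, delivered from DMSO stocks, were tested on p53RE-bla cells together with 0.5 mg/mL human liver microsomes and 0.5 mg/mL NADPH (final) over 16 h at 37 C; CellTiter-Glo luminescence served as the cytotoxicity measure.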

A short description of assay [7]: p53 small molecule agonists, cell-based qHTS assay with rat liver microsomes: qHTS cell viability counter screen (AID 1963580). Further: nearly all actives have a fitted effect of over 45% in size. In short, it runs like this:
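Rat liver microsome (0.5 mg/mL final) and NADPH (0.5 mg/mL final) co-incubation with compounds for 16 h at 37 C on HCT-116 p53RE-bla cells; cytotoxicity taken from intracellular ATP luminescence.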

Assay [8] is described as follows: p53 small molecule agonists, cell-based qHTS assay: qHTS cell viability counter screen (AID 1963581). Further: nearly all actives have a fitted effect of over 45% in size. In short, it runs like this: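 Counter screen read by CellTiter-Glo luminescence (ATP content, 30 min at room temperature), run in the same wells as the beta-lactamase reporter read. HCT-116 p53RE-bla cells saw compounds for 16 h at 37 C.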
For assay [9], the target named is 5-hydroxytryptamine receptor 2A (Homo sapiens) (UniProt P28223). Kind of assay: 5-hydroxytryptamine receptor 2A (HTR2A) small molecule antagonists, cell-based qHTS assay (AID 1963586). Further: nearly all actives have a fitted effect of over 45% in size. In short, it runs like this:
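CHO cells stably expressing human HTR2A were plated for 18 h at 37 C, then loaded with calcium dye for 1 h. Compounds were preincubated 5 min at room temperature before DOI (4 nM solution) was added. Kinetic fluorescence was read for 3 min.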

Assay [10] has the same target. Kind of assay: 5-hydroxytryptamine receptor 2A (HTR2A) small molecule agonists, cell-based qHTS assay (AID 1963587). Further: nearly all actives have a fitted effect of over 30% in size. In short, it runs like this:
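Kinetic calcium-flux fluorescence (2 min, 1 sec intervals) after compound addition in agonist mode. HTR2A-CHO cells were cultured 18 h, then dye-loaded 1 h at 37 C.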

In assay [11] the target is Muscarinic acetylcholine receptor M1 (Homo sapiens) (UniProt P11229). Kind of assay: Cholinergic receptor muscarinic 1 (CHRM1) small molecule antagonists, cell-based qHTS assay (AID 1963588). Further: nearly all actives have a fitted effect of over 40% in size. In short, it runs like this: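 Compounds were tested at 15 concentrations in three independent runs. Dye-loaded CHRM1-CHO cells were exposed 5 min at room temperature before stimulation by acetylcholine added at 50nM. Intracellular calcium was read kinetically on FDSS for 3 min.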
Sequence of Muscarinic acetylcholine receptor M1 (Homo sapiens) (P11229 whole entry, looked up): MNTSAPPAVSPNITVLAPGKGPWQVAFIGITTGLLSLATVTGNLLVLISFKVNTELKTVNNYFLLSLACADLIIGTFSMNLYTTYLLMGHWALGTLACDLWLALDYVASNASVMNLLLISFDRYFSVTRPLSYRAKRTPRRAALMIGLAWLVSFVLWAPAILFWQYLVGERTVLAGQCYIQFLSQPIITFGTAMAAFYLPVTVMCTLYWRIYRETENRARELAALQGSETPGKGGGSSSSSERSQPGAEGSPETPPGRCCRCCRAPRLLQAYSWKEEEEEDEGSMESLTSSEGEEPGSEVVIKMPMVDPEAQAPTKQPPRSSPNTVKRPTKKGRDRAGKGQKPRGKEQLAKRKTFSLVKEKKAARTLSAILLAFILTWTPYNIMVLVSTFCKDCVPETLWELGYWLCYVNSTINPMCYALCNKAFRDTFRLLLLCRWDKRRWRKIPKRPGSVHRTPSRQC

Assay [12] has the same target. The experiment in a line: Cholinergic receptor muscarinic 1 (CHRM1) small molecule agonists, cell-based qHTS assay (AID 1963589). Further: nearly all actives have a fitted effect of over 35% in size. In short, it runs like this:
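Agonist-mode calcium-flux screen: compounds at 15 concentrations, three independent runs, were pin-transferred onto dye-loaded human CHRM1-CHO cells. Fluorescence was then recorded kinetically every second over minutes.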

In assay [13] the target is Beta-2 adrenergic receptor (Homo sapiens) (UniProt P07550). The experiment in a line: Adrenergic beta2 receptor (ADRB2) small molecule antagonists, cell-based qHTS assay (AID 1963592). Further: series mostly up to about 92 µM; nearly all actives have a fitted effect of over 50% in size. In short, it runs like this: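 Assay format: CHO-ADRB2 cells, 18-20hr seeding at 37C/5% CO2, then compound plus 1nM isoproterenol agonist mix for 0.5hr RT. Homogeneous time-resolved fluorescence cAMP detection after 1hr, expressed as 665/615 nm ratio.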
Sequence of Beta-2 adrenergic receptor (Homo sapiens) (P07550 whole entry, looked up): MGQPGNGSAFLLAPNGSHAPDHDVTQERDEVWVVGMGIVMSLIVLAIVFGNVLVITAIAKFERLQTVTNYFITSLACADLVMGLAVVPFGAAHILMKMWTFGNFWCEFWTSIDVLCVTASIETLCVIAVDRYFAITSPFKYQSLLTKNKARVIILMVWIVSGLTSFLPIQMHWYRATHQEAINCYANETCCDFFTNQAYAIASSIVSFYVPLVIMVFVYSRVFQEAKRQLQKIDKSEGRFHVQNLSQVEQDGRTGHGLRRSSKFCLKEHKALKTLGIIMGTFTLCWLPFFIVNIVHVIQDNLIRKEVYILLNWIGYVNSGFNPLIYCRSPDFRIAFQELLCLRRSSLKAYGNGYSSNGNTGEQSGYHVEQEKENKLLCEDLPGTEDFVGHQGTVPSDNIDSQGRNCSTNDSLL

Assay [14] deals with D(2) dopamine receptor (Homo sapiens) (UniProt P14416). Kind of assay: Dopamine D2 receptor (DRD2) small molecule agonists, cell-based qHTS assay (AID 1963594). Further: nearly all actives have a fitted effect of over 35% in size. In short, it runs like this:
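cAMP accumulation in DRD2-HEK293 cells measured by HTRF after 1 h detection; compounds added 10 min before NKH477 (200nM […]) forskolin-analogue stimulation, 30 min at room temperature, with Ro20-1724 present at 0.1 mM final.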

The target is the same in assay [15]. The experiment in a line: Dopamine D2 receptor (DRD2) small molecule antagonists, cell-based qHTS assay (AID 1963595; active means well fitted inhibition curve with a large enough effect in the signal ratio in the repeat runs, with a control signal flat; the % refers to the signal ratio; further: potency means the concentration at half of the fitted maximal effect). The gist of the method: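 HEK293 cells stably expressing DRD2 were preincubated with 0.1 mM Ro20-1724, then with compound for 10 min at room temperature. Cells were stimulated with 200 nM NKH477 plus 12 nM quinpirole for 30 min, and cAMP was read by HTRF.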

Assay [16] in a line: cAMP Responsive Elements (CRE) small molecule agonists, cell-based qHTS assay (AID 1963590). The gist of the method: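 Agonist mode: compound added to CRE-bla HEK 293T cells (2,000/well, 18 h after plating) for 3 h at 37 C/5% CO2. Reporter activity detected via FRET beta-lactamase substrate, 2 h room-temperature loading.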
In assay [17] the target is Beta-2 adrenergic receptor (Homo sapiens) (UniProt P07550). The experiment in a line: Adrenergic beta2 receptor (ADRB2) small molecule agonists, cell-based qHTS assay (AID 1963593).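 Further: CHO cells stably overexpressing human ADRB2.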 In short, it runs like this: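 CHO cells stably over-expressing ADRB2 were plated overnight at 37C, then dosed with compounds plus a stimulation mix containing 100uM IBMX and 25uM Ro-20-1724 for 0.5hr at room temperature. cAMP was measured by HTRF competition, 1hr.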

A short description of assay [18]: cAMP Responsive Elements (CRE) small molecule antagonists, cell-based qHTS assay (AID 1963591; active means well fitted inhibition curve with a large enough effect in the signal ratio in the repeat runs, not every such curve was filed as active; the % refers to the signal ratio). The gist of the method:
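Antagonist mode: compounds are added alongside the adenylyl cyclase activator NKH477 (0.25 uM final) to CRE-bla HEK293T cells for 3 h. LiveBLAzer FRET substrate, 2 h at room temperature, reports bla expression.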

Sequence of D(2) dopamine receptor (Homo sapiens) (P14416 whole entry, looked up): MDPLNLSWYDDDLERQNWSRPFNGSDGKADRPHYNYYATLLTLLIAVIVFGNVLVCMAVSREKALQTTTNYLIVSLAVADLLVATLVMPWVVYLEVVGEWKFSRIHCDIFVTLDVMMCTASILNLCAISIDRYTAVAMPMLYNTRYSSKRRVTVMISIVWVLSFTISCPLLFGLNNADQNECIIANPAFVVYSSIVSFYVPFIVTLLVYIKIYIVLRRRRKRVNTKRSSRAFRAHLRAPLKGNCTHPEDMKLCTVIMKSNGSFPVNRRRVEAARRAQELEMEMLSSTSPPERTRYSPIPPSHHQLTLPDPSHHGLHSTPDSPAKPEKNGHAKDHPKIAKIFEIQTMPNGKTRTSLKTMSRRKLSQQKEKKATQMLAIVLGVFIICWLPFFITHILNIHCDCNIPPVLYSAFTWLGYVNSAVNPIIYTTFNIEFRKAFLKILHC
Sequence of Gonadotropin-releasing hormone receptor (Homo sapiens) (P30968 whole entry, looked up): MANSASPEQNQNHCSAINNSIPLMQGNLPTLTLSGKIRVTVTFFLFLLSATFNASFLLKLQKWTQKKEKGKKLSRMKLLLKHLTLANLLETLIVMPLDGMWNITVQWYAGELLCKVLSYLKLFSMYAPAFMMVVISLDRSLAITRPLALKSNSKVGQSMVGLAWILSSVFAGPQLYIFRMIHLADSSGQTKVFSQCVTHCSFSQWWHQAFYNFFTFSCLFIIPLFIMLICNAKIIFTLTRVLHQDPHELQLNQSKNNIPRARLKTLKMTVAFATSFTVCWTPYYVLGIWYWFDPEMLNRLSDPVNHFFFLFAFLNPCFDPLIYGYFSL
Sequence of 5-hydroxytryptamine receptor 2A (Homo sapiens) (P28223 whole entry, looked up): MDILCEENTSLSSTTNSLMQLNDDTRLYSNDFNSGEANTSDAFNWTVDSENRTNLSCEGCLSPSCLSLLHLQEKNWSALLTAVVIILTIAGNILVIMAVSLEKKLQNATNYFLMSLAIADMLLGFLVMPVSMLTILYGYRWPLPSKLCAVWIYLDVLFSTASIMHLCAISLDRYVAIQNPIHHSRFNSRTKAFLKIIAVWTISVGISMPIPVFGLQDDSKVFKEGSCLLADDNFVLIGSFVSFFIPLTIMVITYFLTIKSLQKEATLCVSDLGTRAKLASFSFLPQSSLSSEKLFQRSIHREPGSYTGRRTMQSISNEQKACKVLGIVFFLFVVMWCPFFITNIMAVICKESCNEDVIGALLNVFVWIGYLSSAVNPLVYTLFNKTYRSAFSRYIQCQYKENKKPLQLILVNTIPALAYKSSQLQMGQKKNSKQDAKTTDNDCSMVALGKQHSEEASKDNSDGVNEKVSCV

For the compound `N#CSCSc1nc2ccccc2s1`, the Potency in [1] was 13.7 µM (active); in assay [2], 9.69 µM (active); in [15] it was 54.5 µM (active). In addition, the Potency entry in assay [3], in assay [4], in assay [5], in assay [6], in assay [7] and in [8] was “inactive” each time. For the same compound, the Potency result in assay [9], in [10], in assay [11], in [12], in [13] and in assay [14] was “inactive” each time.

On to `C[C@@H](O)[C@H]1C(=O)N2C(C(=O)O)=C(S[C@@H]3CN[C@H](CNS(N)(=O)=O)C3)[C@H](C)[C@H]12`, for which the Potency result in [1], in assay [2], in assay [3], in [4], in assay [5] and in [6] was “inactive” in each case. The Potency entry in assay [7], in assay [8], in assay [9], in assay [10], in assay [11] and in assay [12] was “inactive” in each case. Further, the Potency result in assay [14] and in assay [15] was “inactive” throughout.

As for `C=C(C)C(=O)OCCOP(=O)(O)OCCOC(=O)C(=C)C`, the Potency result in [1], in assay [2], in assay [3], in assay [4], in [5] and in assay [6] was “inactive” each time. The Potency entry in assay [7], in assay [8], in assay [9], in [10], in [12] and in [16] was “inactive” throughout. Further, the Potency result in assay [13], in assay [17], in [14] and in assay [15] was “inactive” throughout.

With `CSc1ccc(Oc2ccc(S(N)(=O)=O)cc2CN(C)C)cc1C`, the Potency entry in [1], in assay [2], in assay [3], in [4], in assay [5] and in assay [6] was “inactive” throughout. Moreover, the Potency entry in [7], in [8], in [9], in assay [10], in assay [11] and in assay [16] was “inactive” in each case. The Potency result in [18], in assay [13] and in assay [14] was “inactive” throughout.

For `CCCCCCCCCCO[C@@H]1O[C@H](CO)[C@@H](O)[C@H](O)[C@H]1O`, the Potency entry in assay [1], in assay [2], in assay [3], in assay [4], in [5] and in assay [6] was “inactive” in each case. Further, the Potency result in assay [7], in assay [8], in assay [9], in assay [11], in [12] and in [16] was “inactive” throughout. Further, the Potency entry in [18], in assay [13] and in assay [14] was “inactive” in each case.

With `CCCCCCC(=O)c1ccccc1`, the Potency result in assay [1], in assay [2], in assay [3], in [4], in [5] and in assay [6] was “inactive” throughout. Besides, the Potency result in assay [7], in assay [8], in [9], in assay [11], in assay [12] and in assay [16] was “inactive” in each case. In addition, the Potency result in [18], in assay [13], in assay [17], in assay [14] and in assay [15] was “inactive” each time.

`CC1CCC(=O)C1=O` (configuration not stated): the Potency entry in assay [1], in assay [2], in assay [3], in assay [4], in assay [5] and in [6] was “inactive” in each case. Besides, the Potency result in assay [7], in [8], in [9], in assay [11], in assay [12] and in assay [16] was “inactive” throughout. In addition, the Potency result in [18], in assay [14] and in [15] was “inactive” each time.
